Source: PubChem BioAssay (Tox21)
Results filed as inconclusive are left out. Where a call stands in place of a potency, no number is given. Active and inactive are the calls of the source. Unless noted, calls follow the shape of the dose curve; as a rule, active = well fitted curve in the direction sought with a large enough effect in the repeat runs; inconclusive = weak or mixed curves; inactive = no such curve, though single readings can be large; an effect the other way counts as inactive or inconclusive.

Tests used:
[1] = qHTS assay to identify small molecule agonists of the estrogen receptor alpha (ER-alpha) signaling pathway in the presence of an antagonist - cell viability counter screen (AID 1259386);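 also: cells exposed to compounds for 22 h at 37 °C before the viability read; nearly all actives have a fitted effect of over 30% in size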; also: potency is read from the fitted curve at half-maximal effect
Outline: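 In this counter screen, compound effects on VM7Luc4E2 viability were tested in the presence of the antagonist ICI-182,780 at 10.0nM final. Compounds were dosed at 15 concentrations, exposure lasted 22hr, and the CellTiter-Fluor signal was read.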

[2] = molecular target: Progesterone receptor (Homo sapiens) (UniProt P06401); assay: qHTS assay to identify small molecule agonists of the progesterone receptor (PR) signaling pathway (AID 1346784; calls by dose curve; also: nearly all actives have a fitted effect of over 30% in size)
Sequence of Progesterone receptor (Homo sapiens) (P06401 whole entry, looked up): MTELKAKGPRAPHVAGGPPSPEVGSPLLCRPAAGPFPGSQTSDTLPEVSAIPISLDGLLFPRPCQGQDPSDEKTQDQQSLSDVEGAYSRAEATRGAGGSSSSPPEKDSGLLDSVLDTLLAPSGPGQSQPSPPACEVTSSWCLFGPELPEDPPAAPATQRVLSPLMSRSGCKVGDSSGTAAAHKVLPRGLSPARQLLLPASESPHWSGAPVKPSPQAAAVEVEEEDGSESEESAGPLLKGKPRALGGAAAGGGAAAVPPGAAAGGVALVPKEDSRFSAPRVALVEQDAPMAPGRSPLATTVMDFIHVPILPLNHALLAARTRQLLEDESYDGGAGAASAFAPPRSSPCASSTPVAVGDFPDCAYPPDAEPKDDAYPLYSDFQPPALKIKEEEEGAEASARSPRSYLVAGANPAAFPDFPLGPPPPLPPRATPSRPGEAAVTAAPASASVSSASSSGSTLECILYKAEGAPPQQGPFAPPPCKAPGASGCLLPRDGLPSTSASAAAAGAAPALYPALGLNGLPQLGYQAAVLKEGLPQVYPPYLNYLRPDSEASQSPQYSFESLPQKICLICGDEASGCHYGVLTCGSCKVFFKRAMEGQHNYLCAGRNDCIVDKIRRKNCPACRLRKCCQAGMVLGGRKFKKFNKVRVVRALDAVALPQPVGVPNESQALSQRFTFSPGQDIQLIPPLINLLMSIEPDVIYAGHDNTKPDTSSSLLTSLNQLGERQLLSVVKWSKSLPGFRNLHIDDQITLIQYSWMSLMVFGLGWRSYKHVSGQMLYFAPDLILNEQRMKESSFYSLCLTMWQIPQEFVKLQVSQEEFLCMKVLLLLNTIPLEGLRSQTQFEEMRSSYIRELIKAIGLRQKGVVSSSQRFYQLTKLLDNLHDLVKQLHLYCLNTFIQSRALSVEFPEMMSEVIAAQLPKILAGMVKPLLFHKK
Outline: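 Agonist qHTS: compounds pinned onto 3,000 PR-UAS-bla HEK 293T cells per well in charcoal-stripped serum medium, 16hr at 37C, then beta-lactamase activity measured by LiveBLAzer FRET fluorescence after 2 hours at room temperature.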

[3] = molecular target: Progesterone receptor (Homo sapiens) (UniProt P06401); assay: qHTS assay to identify small molecule antagonists of the progesterone receptor (PR) signaling pathway (AID 1346795; active = well fitted inhibition curve with a large enough effect in the signal ratio in the repeat runs, not every such curve was filed as active; the % refers to the signal ratio; also: potency is read from the fitted curve at half-maximal effect)
Outline: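 Antagonist mode with agonist R5020 at 1 nM final and 16 hr incubation at 37C. Reporter was beta-lactamase driven by UAS in HEK293T (PR-UAS-bla), 2% charcoal-stripped serum; signal from LiveBLAzer FRET substrate, 2 hr at room temperature.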

[4] = qHTS assay to identify small molecule antagonists of the progesterone receptor (PR) signaling pathway - cell viability counter screen (AID 1346798); also: series mostly up to about 92 µM; nearly all actives have a fitted effect of over 50% in size
Outline: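 Cytotoxicity read as CellTiter-Glo luminescence (30 min, room temperature) in the same wells as the beta-lactamase readout. HEK293T PR-UAS-bla cells in charcoal-stripped 2% FBS received compound and R5020, then 16 h at 37C, 5% CO2.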

[5] = qHTS assay to identify small molecule agonists of the progesterone receptor (PR) signaling pathway - cell viability counter screen (AID 1346799; calls by dose curve; also: nearly all actives have a fitted effect of over 45% in size)
Outline: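 Cytotoxicity measured by CellTiter-Glo luminescence (30 min, RT) in the same wells as the PR beta-lactamase agonist read. Those HEK293T cells had 16 h compound treatment at 37 C in 2% charcoal-stripped FBS medium.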

[6] = qHTS assay to identify small molecule antagonists of the TGF-beta/Smad signaling pathway - cell viability counter screen (AID 1346824); also: nearly all actives have a fitted effect of over 50% in size
Outline: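 SBE-bla HEK 293T cells were plated overnight at 37 C, then given compounds in DMSO plus TGF-beta1 (added as 0.25 ng/mL solution) for 5 hr. After the bla read, CellTiter-Glo was added to the same wells and luminescence read after 30 min at room temperature.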

[7] = qHTS assay to identify small molecule agonists of the TGF-beta/Smad signaling pathway - cell viability counter screen (AID 1346829); also: top concentration of the series differs between compounds; nearly all actives have a fitted effect of over 45% in size
Outline: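 Here the cytotoxicity of library compounds is measured in SBE-bla HEK 293T cells treated for 5 hr, using CellTiter-Glo added to wells already read for the beta-lactamase reporter.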

[8] = qHTS assay to identify small molecule agonists of the TGF-beta/Smad signaling pathway (AID 1346859; active = well fitted activation curve with a large enough effect in the signal ratio in the repeat runs, not every such curve was filed as active; the % refers to the signal ratio; also: series mostly up to about 77 µM)
Outline: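 Fluorescence (ex 405 nm; em 460 and 530 nm) was read 2 h after LiveBLAzer FRET substrate at RT. The preceding compound treatment of overnight-plated SBE-bla HEK293T cells lasted 5 h at 37 C.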

[9] = molecular target: Thyrotropin-releasing hormone receptor (Homo sapiens) (UniProt P34981); assay: qHTS assay to identify small molecule antagonists of the thyrotropin-releasing hormone receptor (TRHR) signaling pathway (AID 1346877; active = well fitted inhibition curve with a large enough effect in the repeat runs, not every such curve was filed as active; also: series mostly up to about 51 µM)
Sequence of Thyrotropin-releasing hormone receptor (Homo sapiens) (P34981 whole entry, looked up): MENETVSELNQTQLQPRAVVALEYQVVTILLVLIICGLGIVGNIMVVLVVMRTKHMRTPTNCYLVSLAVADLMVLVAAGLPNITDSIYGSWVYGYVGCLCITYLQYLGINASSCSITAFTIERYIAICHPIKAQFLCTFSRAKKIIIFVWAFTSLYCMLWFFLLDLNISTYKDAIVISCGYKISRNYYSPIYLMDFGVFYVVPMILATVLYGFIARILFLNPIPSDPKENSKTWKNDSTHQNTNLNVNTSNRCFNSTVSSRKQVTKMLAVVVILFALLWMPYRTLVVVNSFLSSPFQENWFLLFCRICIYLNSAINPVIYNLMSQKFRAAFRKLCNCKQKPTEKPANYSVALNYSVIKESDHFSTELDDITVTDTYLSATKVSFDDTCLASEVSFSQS
Outline: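 Kinetic fluorescence (3 min, 1 s resolution) following stimulation with TRH at 1 nM final; HEK293 cells bearing human TRHR; 5 min compound preincubation at RT; concentration-response over 15 points, triplicates.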

[10] = molecular target: Thyrotropin-releasing hormone receptor (Homo sapiens) (UniProt P34981); assay: qHTS assay to identify small molecule agonists of the thyrotropin-releasing hormone receptor (TRHR) signaling pathway (AID 1346891; calls by dose curve; also: series mostly up to about 58 µM)
Outline: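 Agonist-mode intracellular calcium readout: kinetic fluorescence over 3 min at 1 s intervals after compound addition to TRHR-HEK293 cells (18 h seeded, 2 h dye-loaded at 37 C). Fifteen concentrations, triplicates.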

[11] = Human pregnane X receptor (PXR) small molecule agonists, qHTS cell viability counter screen (AID 1346977); also: nearly all actives have a fitted effect of over 50% in size; also: potency is read from the fitted curve at half-maximal effect
Outline: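 Same-well viability read: CellTiter-Fluor added after 23 hr compound exposure, fluorescence measured 1 hr later. Cells were PXR-Luc HepG2 seeded at 2,000/well in 5% charcoal-stripped FBS medium, rested 5 hr before dosing at 37 C.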

[12] = Caspase-3/7 induction in HepG2 cells by small molecules, qHTS assay (AID 1346978); also: nearly all actives have a fitted effect of over 15% in size
Outline: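 Wild-type HepG2 cells (2,000/well) were settled 5 h at 37 C, 5% CO2, then exposed to compounds in DMSO for 17 h. Caspase-3/7 activity was read by luminescence 30 min after adding Caspase-Glo 3/7 reagent at room temperature.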

[13] = Caspase-3/7 induction in CHO-K1 cells by small molecules, qHTS cell viability counter screen (AID 1346979); also: nearly all actives have a fitted effect of over 35% in size; also: potency is read from the fitted curve at half-maximal effect
Outline: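 Cytotoxicity counter screen: CellTiter-Fluor added to compound-treated wild-type CHO-K1 cells at 16 h (37C, 5% CO2), fluorescence measured 1 h later; same wells as caspase-3/7 measurement.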

[14] = Caspase-3/7 induction in CHO-K1 cells by small molecules, qHTS assay (AID 1346980); also: nearly all actives have a fitted effect of over 15% in size
Outline: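 Wild-type cells were seeded at 1,500 per well and settled 5 hr at 37 C, 5% CO2, then exposed to DMSO-dissolved compounds for 17 hr. Caspase-Glo 3/7 reagent was added, and luminescence was read after 30min at room temperature.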

[15] = Caspase-3/7 induction in HepG2 cells by small molecules, qHTS cell viability counter screen (AID 1346981); also: series mostly up to about 92 µM; nearly all actives have a fitted effect of over 30% in size
Outline: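 In this quantitative HTS counter screen, compounds delivered in DMSO were left on unmodified HepG2 cells for 16 hr at 37 C. Viability was then determined fluorometrically with CellTiter-Fluor, in parallel with caspase-3/7 induction in the same wells.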

[16] = molecular target: Nuclear receptor subfamily 1 group I member 2 (Homo sapiens) (UniProt O75469); assay: Human pregnane X receptor (PXR) small molecule agonists, qHTS assay (AID 1346982); also: nearly all actives have a fitted effect of over 35% in size; also: potency is read from the fitted curve at half-maximal effect
Sequence of Nuclear receptor subfamily 1 group I member 2 (Homo sapiens) (O75469 whole entry, looked up): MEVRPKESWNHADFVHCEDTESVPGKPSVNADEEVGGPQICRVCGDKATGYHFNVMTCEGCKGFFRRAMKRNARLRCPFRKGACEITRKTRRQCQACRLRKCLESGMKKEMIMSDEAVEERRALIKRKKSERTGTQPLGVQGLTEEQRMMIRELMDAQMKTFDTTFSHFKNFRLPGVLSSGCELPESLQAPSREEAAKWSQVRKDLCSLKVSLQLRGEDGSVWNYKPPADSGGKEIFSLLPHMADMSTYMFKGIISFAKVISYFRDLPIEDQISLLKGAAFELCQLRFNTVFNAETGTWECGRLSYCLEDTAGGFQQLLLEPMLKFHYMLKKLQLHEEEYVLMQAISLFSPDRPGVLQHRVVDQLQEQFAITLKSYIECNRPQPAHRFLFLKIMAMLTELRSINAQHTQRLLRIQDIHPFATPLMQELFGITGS
Outline: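 Reporter HepG2 cells expressing PXR-Luc are cultured in charcoal-stripped FBS (5%), treated with compounds for 24 hr at 37 C, and assayed by ONE-Glo luminescence after 30 min at room temperature.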

[17] = molecular target: Acetylcholinesterase (Homo sapiens) (UniProt P22303); assay: Acetylcholinesterase (AChE) small molecule antagonists: colormetric cell-based qHTS assay (AID 1347395; calls by dose curve; also: nearly all actives have a fitted effect of over 30% in size)
Sequence of Acetylcholinesterase (Homo sapiens) (P22303 whole entry, looked up): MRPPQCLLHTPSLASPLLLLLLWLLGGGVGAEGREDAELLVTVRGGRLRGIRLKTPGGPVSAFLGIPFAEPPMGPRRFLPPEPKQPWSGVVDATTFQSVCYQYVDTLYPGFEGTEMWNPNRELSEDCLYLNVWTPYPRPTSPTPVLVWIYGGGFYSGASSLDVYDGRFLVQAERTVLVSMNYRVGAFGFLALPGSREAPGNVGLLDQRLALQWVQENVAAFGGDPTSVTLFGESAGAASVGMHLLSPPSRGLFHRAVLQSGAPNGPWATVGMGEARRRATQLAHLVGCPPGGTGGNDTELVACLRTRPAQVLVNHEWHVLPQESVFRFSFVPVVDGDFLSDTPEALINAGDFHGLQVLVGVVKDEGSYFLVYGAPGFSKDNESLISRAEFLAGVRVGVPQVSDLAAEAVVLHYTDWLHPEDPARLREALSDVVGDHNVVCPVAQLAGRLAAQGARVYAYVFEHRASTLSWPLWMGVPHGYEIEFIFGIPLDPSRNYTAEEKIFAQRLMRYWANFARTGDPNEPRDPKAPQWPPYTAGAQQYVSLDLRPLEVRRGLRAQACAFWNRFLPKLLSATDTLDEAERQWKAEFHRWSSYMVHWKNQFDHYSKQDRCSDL
Outline: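 Colorimetric readout: DTNB quantifies thiocholine from acetylthiocholine hydrolysed by endogenous AChE of SH-SY5Y cells (2,000/well, plated overnight). Compound pretreatment 30 min, substrate incubation 90 min, both 37 C.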

[18] = molecular target: Acetylcholinesterase (Homo sapiens) (UniProt P22303); assay: Acetylcholinesterase (AChE) small molecule antagonists: enzyme-based qHTS assay (AID 1347397; calls by dose curve; also: nearly all actives have a fitted effect of over 55% in size); settings: Potency: AChE enzyme activity inhibition
Outline: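 Compound or DMSO vehicle was pin-transferred onto recombinant human AChE (50 mU/mL as dispensed) and left 30 min at room temperature. Acetylthiocholine with DTNB then started the reaction, read colorimetrically 10 min later.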

SMILES | Potency [1] | Potency [2] | Potency [3] | Potency [4] | Potency [5] | Potency [6] | Potency [7] | outcome [8] | Potency [9] | Potency [10] | Potency [11] | Potency [12] | Potency [13] | Potency [14] | Potency [15] | Potency [16] | Potency [17] | Potency [18]
CC(=O)CCC(C)=O | inactive | inactive | inactive | inactive | inactive | inactive | inactive | inactive | inactive | inactive | inactive | inactive | inactive | inactive | inactive | inactive | inactive | inactive
Nc1nc(=S)[nH][nH]1 | inactive | inactive | inactive | inactive | inactive | inactive | inactive | inactive | inactive | inactive | inactive |  | inactive | inactive | inactive | inactive | inactive | inactive
[O-][Cl+]O | inactive | inactive | inactive | inactive | inactive | inactive | inactive | inactive | inactive | inactive |  | inactive | inactive | inactive |  | inactive | inactive | inactive
C=C(C#N)CCC#N | inactive | inactive | inactive | inactive | inactive | inactive |  | inactive | inactive |  | inactive | inactive | inactive | inactive | inactive | inactive | inactive | inactive
C=CC(=O)OCCCCO | inactive | inactive | inactive | inactive | inactive | inactive | inactive |  | inactive |  | inactive | inactive | 54.5 µM (active) | inactive |  | inactive | inactive | inactive
ClCC(Br)CBr (stereo not drawn) | inactive | inactive | inactive | inactive | inactive | inactive | inactive | inactive |  |  | inactive | inactive | inactive | inactive | inactive | inactive | inactive | inactive
Nc1ccc(N=Nc2ccc(-c3ccc(N=Nc4c(S(=O)(=O)O)cc5cc(S(=O)(=O)O)c(N=Nc6ccccc6)c(O)c5c4N)cc3)cc2)c(N)c1 | 15.7 µM (active) | inactive | inactive | inactive | inactive | inactive | inactive | inactive |  |  | 17.6 µM (active) |  | 17.6 µM (active) | inactive |  |  | inactive | inactive
O=C(CBr)OCc1ccccc1 | inactive | inactive | inactive | inactive |  | inactive | inactive | inactive | inactive | inactive | inactive | inactive | inactive | inactive | inactive | inactive | inactive | inactive
O=S1OC[C@@H]2[C@H](CO1)[C@]1(Cl)C(Cl)=C(Cl)[C@@]2(Cl)C1(Cl)Cl (stereo partly drawn) | inactive | inactive | 30.6 µM (active) | inactive | inactive | inactive | inactive | inactive |  |  |  | inactive |  |  |  | 30.6 µM (active) |  | 
CC1C(=O)C[C@]2(C(C)C)C[C@H]12 (stereo partly drawn) | inactive | inactive | inactive | inactive | inactive | inactive |  | inactive |  |  | inactive | inactive |  |  | inactive |  | inactive | inactive
Brc1ccccc1 | inactive | inactive | inactive | inactive | inactive | inactive |  | inactive | inactive | inactive | inactive |  | inactive |  |  | inactive | inactive | inactive
CC(C)O.CC(C)O.OCCN(CCO)CCO.OCCN(CCO)CCO.[Ti] | inactive | inactive | inactive | inactive | inactive | inactive | inactive | inactive |  |  | inactive | inactive | inactive | inactive | inactive | inactive | inactive | inactive
Cl/C=C\C[N+]12CN3CN(CN(C3)C1)C2 | inactive | inactive | inactive | inactive | inactive | inactive |  | inactive | inactive | inactive | inactive | inactive | inactive | inactive | inactive | inactive |  | inactive
O=S(=O)(Cl)c1ccccc1 | inactive | inactive | inactive | inactive | inactive | inactive | inactive | inactive |  |  | inactive | inactive | inactive |  | inactive | inactive | inactive | inactive
COC(C)(C)CCC[C@H](C)C/C=C/C(C)=C/C(=O)OC(C)C | inactive | inactive | inactive | inactive |  | inactive | inactive | inactive | inactive | inactive | inactive | inactive | inactive | inactive |  | 24.3 µM (active) | inactive | inactive
C/C=C/C=O | inactive | inactive | inactive | inactive | inactive | inactive | inactive | inactive |  |  | inactive | inactive | inactive | inactive | inactive | inactive | inactive | inactive
